Reference: PubChem BioAssay AID651815 (National Center for Advancing Translational Sciences (NCATS), 2012)
In all, about 2,100 compounds went through this assay and about 1,100 (52%) were called active. Not shown: some 29% with an inconclusive outcome. Calls come from the whole dose curve; as a rule, active = well fitted inhibition curve with a large enough effect; inconclusive = small, poorly fitted or top-dose-only effect; inactive = no such curve, though single readings can be large or run the other way. The set was probably picked from earlier hits. The list shows a part of the results.

biological target: DNA dC->dU-editing enzyme APOBEC-3F (Homo sapiens) (UniProt Q8IUX4); experiment: qHTS for inhibitors of Vif-A3F interactions: Cherry picks counterscreen; conditions: HeLa A3F-eYFP/Vif cells, eYFP fluorescence, 24 h; series mostly up to 46.1 µM; note: nearly all actives have a fitted effect of over 65% in size
In short: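 HeLa cells stably expressing A3F-eYFP and Vif, cultured overnight, then treated 24 h at 37 degrees C with compounds at several concentrations; yellow fluorescence (488 nm Ex/500-530 nm Em) imaged on Acumen; MG132 positive control.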
Potency is the fitted concentration of half-maximal effect.

DNA dC->dU-editing enzyme APOBEC-3F (Homo sapiens), sequence (Q8IUX4 whole entry, looked up): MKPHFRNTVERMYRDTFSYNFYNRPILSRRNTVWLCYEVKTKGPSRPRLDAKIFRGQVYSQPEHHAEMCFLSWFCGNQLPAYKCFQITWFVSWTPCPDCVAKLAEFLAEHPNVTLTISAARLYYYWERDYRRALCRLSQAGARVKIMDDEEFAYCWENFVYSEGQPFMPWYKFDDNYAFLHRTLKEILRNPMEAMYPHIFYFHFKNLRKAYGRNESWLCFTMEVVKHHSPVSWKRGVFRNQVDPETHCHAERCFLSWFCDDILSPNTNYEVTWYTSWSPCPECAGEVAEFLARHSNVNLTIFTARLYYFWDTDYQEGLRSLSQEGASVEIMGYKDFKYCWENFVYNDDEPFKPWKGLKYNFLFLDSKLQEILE

Compound | Potency
O=C(Nc1ncc(Cc2ccc(SC(F)F)cc2)s1)c1ccccc1 | 2.23 µM (active)
C=CCSc1nc2ccccc2n1C(=O)/C=C/c1cc(OC)c(OC)c(OC)c1 | 6.27 µM (active)
O=C(O)c1ccccc1N/N=C/c1c(Sc2nnnn2-c2ccccc2)nc2ccccn2c1=O | inactive
Cc1cccc(NC(=O)/C=C/c2ccc([N+](=O)[O-])s2)c1 | 7.31 µM (active)
CC(=O)Nc1sc(/C(C#N)=C/c2ccc(Cl)c(Cl)c2)nc1-c1ccc(C)cc1 | 2.59 µM (active)
N#CC1=C(N)C(C#N)(C#N)[C@H](c2c(F)cccc2F)[C@H]2CC3(CC=C12)OCCO3 | 16.4 µM (active)
CC1(C)CCN2CCC(C)(C)c3c(O)ccc1c32 | 14 µM (active)
CN(C)c1ccc(/C=C/c2ccnc3ccc(I)cc23)cc1 | 6.51 µM (active)
Cc1ccc(N2C(=O)[C@@H]3[C@H](C2=O)[C@H]2C=C(C(=O)c4ccccc4)C=CN2[C@@H]3C(=O)c2ccc(Cl)cc2)cc1 | inactive
O=[N+]([O-])c1ccc(C2=NN(c3ccccc3)C(c3ccco3)C2)cc1 (centres undefined) | 1.58 µM (active)
CN(C)c1ccc2ccc3cccc4ccc1c2c34 | 13 µM (active)
CC1C/C(=N\NC(N)=S)c2cc(Cl)ccc2S1 (centres undefined) | inactive
COc1ccc(Cn2c(C)nc3c(c2=O)c2nc4ccccc4nc2n3Cc2ccco2)cc1 | 18.4 µM (active)
CCOC(=O)N1CCN(c2c(NCc3ccc(F)cc3)c(=O)c2=O)CC1 | 17.7 µM (active)
CCS(=O)(=O)C1=NN2C(=N)/C(=C\c3ccc(SCc4ccco4)o3)C(=O)N=C2S1 | inactive
Cc1sc2ncn(CC(=O)NCc3ccccc3)c(=O)c2c1C | inactive
COC(=O)c1cc(C(=O)N2CCN(c3ccccc3OC)CC2)cc([N+](=O)[O-])c1 | 3.96 µM (active)
COc1ccc(-n2c(O)c(/C=N/NS(=O)(=O)c3ccc(C)c([N+](=O)[O-])c3)c3ccccc3c2=O)cc1OC | 6.51 µM (active)
CCOC(=O)c1[nH]c(C)c(C(=O)Nc2ccc(C)cc2C)c1C | 2.23 µM (active)
Cc1ccc(N=C2NC(=O)/C(=C/c3cn(C)c4ccccc34)S2)cc1C | 15.8 µM (active)
C=CCOC(=O)C1=C(C)Nc2nnnn2C1c1cccs1 (centres undefined) | inactive
Cc1ccc2nc3c(cc(S(=O)(=O)c4ccccc4)c(=N)n3Cc3ccco3)c(=O)n2c1 | inactive
COCCNC(=S)N/N=C(\C)c1ccccc1O | inactive

Compound | Potency
Cc1ccc(C(=O)NC2c3ccccc3-c3ccccc32)cc1 | 3.96 µM (active)
O=[N+]([O-])c1ccc(Oc2cccc3cccnc23)c([N+](=O)[O-])c1 | 14 µM (active)
COc1ccc(/C=N/NC(=O)c2cc3c(OC)ccc(OC)c3[nH]2)cc1O | 4.44 µM (active)
Cc1cccc(C)c1Nc1nc2ccccc2nc1NS(=O)(=O)c1ccccc1 | 23.1 µM (active)
CCCNC(=O)c1ccccc1NC(=O)c1ccc2c(c1)NC(=O)C(C)S2 (centres undefined) | 6.27 µM (active)
C[n+]1ccc(/C=C/c2c[nH]c3ccc(F)cc23)cc1 | 8.2 µM (active)
Cc1cccc(CSc2cccc3cccnc23)c1 | inactive
Cc1cccc(N=C2NC(=O)/C(=C/c3cccn3C)S2)c1 | inactive
CC(C)n1cc(/C=C/c2cc[n+](C)cc2)c2ccccc21 | 0.0559 µM (active)
CNc1ccc(/C=C/c2ccnc3ccccc23)cc1 | 20.6 µM (active)
CCn1c(CNC(=O)c2cc(OC)c(OC)c(OC)c2)cc2cc(C)ccc21 | inactive
Cc1sc2ncnc(SCC(=O)NC(C)(C)C)c2c1C | inactive
CCN(CC)c1nc2cc(OC)ccc2cc1C#N | inactive
CS(=O)(=O)Nc1ccc(C2=NN(S(C)(=O)=O)C(c3ccc4nccnc4c3)C2)cc1 (centres undefined) | inactive
CCC(=O)Nc1nonc1-c1nc2ccccc2n1Cc1ccccc1 | 17.7 µM (active)
CCC(=O)OCc1cnc(C)c2oc(=O)c(C(=O)Nc3ccccc3C(F)(F)F)cc12 | inactive
O=C(NC(=S)Nc1ccc(-c2ccccc2)cc1)c1ccccc1 | inactive
COc1ccc(-c2n[nH]c(C)c2-c2ccc(OC)c(OC)c2)c(O)c1 | 7.9 µM (active)
CN1C2CCC1/C(=C\c1ccccc1)C(=O)/C2=C\c1ccccc1 | 15.8 µM (active)
c1ccc2[nH]c(NN=C3CCCCCC3)nc2c1 | inactive
Cc1ccc(C)c(NC(=O)Cn2cc(S(=O)(=O)Cc3cccc(Cl)c3)c3ccccc32)c1 | 6.51 µM (active)
COc1ccc(NC(=O)c2oc3ccc(S(=O)(=O)N4CCOCC4)cc3c2C)cc1 | inactive
CC1(C(=O)NCc2ccccc2)Cc2c(-c3ccc(C(N)=O)cc3)ccnc2O1 (centres undefined) | 7.9 µM (active)

Compound | Potency
O=C(Nc1ccccc1OC(=O)c1ccccc1)c1ccccc1 | 15.8 µM (active)
O=C(Nc1nc2ccc(F)cc2s1)c1ccc([N+](=O)[O-])o1 | 15.8 µM (active)
COc1ccc(/C=N/NC(=O)c2ccccc2Cl)cc1CSc1nc2ccccc2s1 | 4.44 µM (active)
Cc1ccc(CNC(=O)c2ccc3c(c2)NC(=O)C(CS(=O)(=O)Cc2cccc(C)c2)N3)cc1 (centres undefined) | 18.4 µM (active)
COc1cc(OC)c(OC)cc1/C=C1\Oc2cc(OCC(=O)N3Cc4ccccc4C[C@H]3C(=O)O)ccc2C1=O | 1.84 µM (active)
C=CCOc1ccc2nc(NC(=O)OC)[nH]c2c1 | 2.5 µM (active)
O=C(O)Cc1sc(NC2CCCCC2)nc1-c1ccc(Cl)cc1 | inactive
CN(C)S(=O)(=O)c1ccc(N2CCCC2)c(C(=O)N2CCN(S(=O)(=O)c3ccc(F)c(F)c3)CC2)c1 | inactive
CCCOc1ccc2cc(C(=O)NCc3ccccc3)c(=O)oc2c1 | inactive
CCc1c(C)nc(SCC(=O)c2cccs2)c(C#N)c1C | inactive
CCCN1C(=O)/C(=C/C=C2\N(CC)c3ccccc3C2(C)C)SC1=S | 4.44 µM (active)
Cc1ccc(/C=N/NC(=O)CCCOc2ccc(Cl)cc2Cl)cc1 | 4.98 µM (active)
C=C1C(=O)O[C@H]2C1CC[C@@](C)(O)C13C=CC(C)(C21)C1(C3)C(=O)O[C@@H]2C3C(C)=CCC3[C@](C)(O)C[C@H](OC(C)=O)C21 (some centres undefined) | 17.7 µM (active)
CC(C)(C)c1ccc(Oc2ccc(NC(=O)c3ccccc3C(=O)O)cn2)cc1 | inactive
O=C1c2cccc3c(N4CCCCC4)ccc(c23)C(=O)N1c1ccc(O)cc1 | inactive
Cc1sc2nc(SCC(=O)N3CCOCC3)[nH]c(=O)c2c1-c1ccccc1 | inactive
COc1ccc2c(n1)Sc1nc3ccccc3nc1N2 | 3.26 µM (active)
COc1ccc(-n2nc3c(N4CCCC(C(=O)NCCc5ccccc5C)C4)nnc(C)c3c2C)cc1 (centres undefined) | 25.9 µM (active)
COc1cccc(/C=N/NC(=O)c2cc3c(OC)c(OC)ccc3[nH]2)c1OC | 3.53 µM (active)
N#Cc1c(C(F)(F)F)cc(-c2ccco2)nc1SCc1ccccn1 | 16.4 µM (active)
S=C(NC1CCCCC1)N(CCc1ccccc1)CCc1ccccc1 | inactive
CC[n+]1c(/C=C/Nc2ccccc2)oc2ccccc21 | 18.4 µM (active)
CCOc1cc(/C=C(\C#N)c2nc(-c3cccs3)c(NC(C)=O)s2)ccc1O | inactive

Compound | Potency
COc1cccc(Cn2c(-c3nonc3N)nc3ccccc32)c1 | 1.58 µM (active)
Cc1cc(C)cc(NC(=O)/C=C/c2ccc([N+](=O)[O-])s2)c1 | 16.4 µM (active)
Cc1ccc(NC(=O)C(=Cc2ccc(C(=O)O)cc2)C(=O)Nc2ccc(C)cc2C)c(C)c1 | 3.53 µM (active)
COc1ccccc1C1=NOC(COc2ccc3c(C)cc(=O)oc3c2)C1 (centres undefined) | 1.12 µM (active)
Cc1ccccc1NC(=O)c1ccc2c(c1)c(C)c(C)n2Cc1ccccc1 | 6.51 µM (active)
Cc1cc2cc(C#N)c(SCC(=O)Nc3nonc3C)nc2cc1C | 23.1 µM (active)
COc1cc(OC)cc(C(=O)N/N=C/c2ccc(OC)c(COc3ccc4ccccc4c3)c2)c1 | 12.5 µM (active)
CCN(Cc1ccccc1)c1ccc(/C=C(\C#N)c2ccccn2)cc1 | inactive
O=C(Cn1nc2c(cc1=O)CCCC2)NCc1ccc(Cl)cc1 | 16.4 µM (active)
CC(C)=CCn1c2ccc(NC(=O)NCc3ccc(F)cc3)cc2c(=O)n1C | 3.14 µM (active)
COCCNC(=S)N/N=C/c1ccc(-c2ccc([N+](=O)[O-])cc2)o1 | 15.8 µM (active)
COc1cc2c(c(OC)c1OC)-c1ccc(N(C)CC(OC)OC)c(=O)cc1[C@@H](NC(C)=O)CC2 | 1.12 µM (active)
Oc1sc(C=Nc2ccccc2)c2ccccc12 | 23.1 µM (active)
CCN(CC)c1ccc(/C=N/NC(=O)c2ccco2)cc1 | 6.27 µM (active)
N#CC(C#N)=C1C=C2C=C(N3CCOCC3)CCC2CC1 (centres undefined) | inactive
O=C(O)CCCN1C(=O)/C(=C\C(Cl)=C\c2ccccc2)SC1=S | 7.04 µM (active)
CC1(C(=O)NCc2ccco2)Cc2c(-c3cccc(C(N)=O)c3)ccnc2O1 (centres undefined) | 14 µM (active)
CCOc1ccc(Cn2c3ccc(OC)cc3c3nc4ccccc4nc32)cc1 | 18.4 µM (active)
CCOC(=O)c1c(-c2ccc(OC)cc2)csc1/N=C/C1C(=O)CCCC1=O | inactive
C(=C/c1nccc2c1[nH]c1ccccc12)/c1ccc2c(c1)OCO2 | inactive
